Test results from PubChem BioAssay (EPA / NIEHS).
Several values for one entry are separate records, joined by “and”; a condition that tells them apart may be missing. Equal entries are not always repeated. Inconclusive results are not listed. Activity calls are given as the source filed them. How the source made its calls, unless noted: active means hit-call score of the fitted dose curve at least 0.9, where 1 is the maximum; inactive means score below 0.9.

How the values were obtained:
[1] = read-out: NAD(P)H dehydrogenase [quinone] 1 (NQO1), NQO1 (gene 1728); assay: LTEA_HepaRG_NQO1: Life Technologies and Expression Analysis (LTEA) Assay for NAD(P)H dehydrogenase [quinone] 1 (NQO1) using HepaRG (AID 2283526); details: mRNA level, 48 h; actives raise or lower the signal
Summary of the method: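 Human HepaRG hepatic cells received chemicals for 48 h in serum-free induction medium with 0.5% DMSO, up to 100 uM. Expression was assessed by TaqMan qRT-PCR against housekeeping controls and fitted bidirectionally against DMSO.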

[2] = read-out: Nuclear factor erythroid 2-related factor 2 (Homo sapiens) (UniProt Q16236); assay: LTEA_HepaRG_NFE2L2: Life Technologies and Expression Analysis (LTEA) Assay for Nuclear factor erythroid 2-related factor 2 (NFE2L2) Transcription Factor using HepaRG (AID 2283527); details: mRNA level, 48 h; actives raise or lower the signal;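 further: TaqMan qRT-PCR transcript level normalised to ACTB GAPDH and POLR2A housekeeping genes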
Summary of the method: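 Transcript level of NFE2L2 is the read-out, measured by microfluidic TaqMan qRT-PCR and normalized to three housekeeping genes. Human HepaRG cultures received test chemical for 48 h at up to 100 uM in half-log steps. Gain or loss of signal is fitted relative to 0.5% DMSO.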

[3] = read-out: succinate dehydrogenase complex iron sulfur subunit B (SDHB), SDHB (gene 6390); assay: LTEA_HepaRG_SDHB: Life Technologies and Expression Analysis (LTEA) Assay for succinate dehydrogenase complex iron sulfur subunit B (SDHB) using HepaRG (AID 2283528); details: mRNA level, 48 h; actives raise or lower the signal
Summary of the method: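 Readout is SDHB transcript level by qRT-PCR, normalised to three housekeeping genes and fitted bidirectionally against 0.5% DMSO vehicle. Human HepaRG cells were treated for 48 h at up to 100 uM.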

[4] = read-out: Signal transducer and activator of transcription 3 (Homo sapiens) (UniProt P40763); assay: LTEA_HepaRG_STAT3: Life Technologies and Expression Analysis (LTEA) Assay for Signal transducer and activator of transcription (STAT3) using HepaRG (AID 2283529); details: mRNA level, 48 h; actives raise or lower the signal
Summary of the method: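 Read-out is STAT3 mRNA level by qRT-PCR, normalized to three housekeeping genes, in human HepaRG liver cells treated for 48 h. Concentrations ran from 100 uM downward in half-log steps; curves were fitted for gain or loss relative to 0.5% DMSO.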

[5] = read-out: solute carrier (SLCO1B1), SLCO1B1 (gene 10599); assay: LTEA_HepaRG_SLCO1B1: Life Technologies and Expression Analysis (LTEA) Assay for solute carrier (SLCO1B1) using HepaRG (AID 2283530); details: mRNA level, 48 h; actives raise or lower the signal
Summary of the method: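 SLCO1B1 transcript levels were quantified by TaqMan qRT-PCR using three housekeeping genes for normalization. This followed 48 h chemical exposure (100 uM top, half-log, 8 points, 0.5% DMSO) of HepaRG liver cells, with gain or loss fitted relative to DMSO.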

[6] = read-out: sulfotransferase 2A1 (SULT2A1), SULT2A1 (gene 6822); assay: LTEA_HepaRG_SULT2A1: Life Technologies and Expression Analysis (LTEA) Assay for sulfotransferase 2A1 (SULT2A1) using HepaRG (AID 2283531); details: mRNA level, 48 h; actives raise or lower the signal
Summary of the method: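 Expression change of SULT2A1, by qRT-PCR with three housekeeping-gene normalization, was scored bidirectionally versus DMSO. Cells: differentiated HepaRG, dosed in duplicate for 48 h across 8 points, highest 100 µM, half-log dilution, 0.5% DMSO.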

[7] = read-out: Transforming Growth Factor (TGFA), TGFA (gene 7039); assay: LTEA_HepaRG_TGFA: Life Technologies and Expression Analysis (LTEA) Assay for Transforming Growth Factor (TGFA) using HepaRG (AID 2283532); details: mRNA level, 48 h; actives raise or lower the signal
Summary of the method: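 HepaRG (human liver line), 48 h exposure, 8 conc. half-log down from 100 uM, 0.5% DMSO vehicle, duplicates; serum-free induction medium. TGFA mRNA by TaqMan qRT-PCR, ACTB/GAPDH/POLR2A normalization; gain/loss fit vs DMSO.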

[8] = read-out: Transforming Growth Factor (TGFB1), TGFB1 (gene 7040); assay: LTEA_HepaRG_TGFB1: Life Technologies and Expression Analysis (LTEA) Assay for Transforming Growth Factor (TGFB1) Transporter using HepaRG (AID 2283533); details: mRNA level, 48 h; actives raise or lower the signal
Summary of the method: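 TGFB1 transcript measured by qRT-PCR with normalisation to three housekeeping genes (ACTB, GAPDH, POLR2A); human HepaRG line treated in duplicate for 48 hr with an 8-point series topping at 100 uM, 0.5% DMSO vehicle, bidirectionally fitted.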

TIMP1, TIMP1 (gene 7076) = assay: LTEA_HepaRG_TIMP1: Life Technologies and Expression Analysis (LTEA) Assay for TIMP1 using HepaRG (AID 2283534); details: mRNA level, 48 h; actives raise or lower the signal
Summary of the method: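 Bidirectional change in TIMP1 transcript versus 0.5% DMSO, measured by TaqMan qRT-PCR with three housekeeping genes for normalization. HepaRG human liver cells dosed 48 h in duplicate, top concentration 100 uM with half-log dilutions.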

[9] = read-out: Tumor necrosis factor receptor 1 (TNFRSF1A), TNFRSF1A (gene 7132); assay: LTEA_HepaRG_TNFRSF1A: Life Technologies and Expression Analysis (LTEA) Assay for Tumor necrosis factor receptor 1 (TNFRSF1A) using HepaRG (AID 2283535); details: mRNA level, 48 h; actives raise or lower the signal
Summary of the method: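 mRNA measured by qRT-PCR (TaqMan, Fluidigm arrays) against ACTB/GAPDH/POLR2A housekeepers after 48 h chemical exposure of HepaRG cells. Top concentration 100 uM, half-log 8-point series, duplicates; vehicle 0.5% DMSO, both fit directions.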

[10] = read-out: Thyroid Hormone Responsive (THRSP), THRSP (gene 7069); assay: LTEA_HepaRG_THRSP: Life Technologies and Expression Analysis (LTEA) Assay for Thyroid Hormone Responsive (THRSP) using HepaRG (AID 2283536); details: mRNA level, 48 h; actives raise or lower the signal
Summary of the method: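 mRNA induction or loss relative to 0.5% DMSO vehicle was fitted bidirectionally across an eight-point curve whose highest exposure was 100 uM. Human HepaRG liver cells received chemicals in duplicate over 48 h before RNA extraction.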

[11] = read-out: Cellular tumor antigen p53 (Homo sapiens) (UniProt P04637); assay: LTEA_HepaRG_TP53: Life Technologies and Expression Analysis (LTEA) Assay for Tumor Protein P53 (TP53) using HepaRG (AID 2283537); details: mRNA level, 48 h; actives raise or lower the signal
Summary of the method: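 Read-out is TP53 transcript level by microfluidic qRT-PCR, normalised to three housekeeping genes and fitted bidirectionally against DMSO. Human HepaRG cells received compounds for 48 h, highest concentration 100 uM.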

[12] = read-out: UDP glucuronosyltransferase (UGT1A1), UGT1A1 (gene 54658); assay: LTEA_HepaRG_UGT1A1: Life Technologies and Expression Analysis (LTEA) Assay for UDP glucuronosyltransferase (UGT1A1) using HepaRG (AID 2283538); details: mRNA level, 48 h; actives raise or lower the signal
Summary of the method: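 Human liver HepaRG cultures receive test chemical for 48 h, up to 100 uM in 0.5% DMSO, with phenobarbital induction controls. UGT1A1 mRNA is measured by qRT-PCR and normalized to ACTB, GAPDH and POLR2A.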

[13] = read-out: UDP glucuronosyltransferase (UGT1A6), UGT1A6 (gene 54578); assay: LTEA_HepaRG_UGT1A6: Life Technologies and Expression Analysis (LTEA) Assay for UDP glucuronosyltransferase (UGT1A6) using HepaRG (AID 2283539); details: mRNA level, 48 h; actives raise or lower the signal
Summary of the method: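 Expression was quantified by TaqMan qRT-PCR on Fluidigm arrays with ACTB/GAPDH/POLR2A normalization and bidirectional fitting against 0.5% DMSO. HepaRG cells (~100,000/well) were treated in duplicate for 48 h at eight half-log concentrations up to 100 uM in serum-free induction medium.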

[14] = read-out: X-box binding protein 1 (XBP1), XBP1 (gene 7494); assay: LTEA_HepaRG_XBP1: Life Technologies and Expression Analysis (LTEA) Assay for X-box binding protein 1 (XBP1) using HepaRG (AID 2283540); details: mRNA level, 48 h; actives raise or lower the signal
Summary of the method: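 XBP1 transcript by qRT-PCR (housekeeping-normalized: ACTB, GAPDH, POLR2A) after 48 h chemical treatment of HepaRG cells, 8-point half-log series topping at 100 uM, vehicle 0.5% DMSO. Gain and loss of signal fitted relative to DMSO.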

[15] = LTEA_HepaRG_LDH_cytotoxicity: Cytotoxicity Assessment in the Life Technologies and Expression Analysis (LTEA) Assay (AID 2283563; active means hit-call score of the fitted dose curve at least 0.9, where 1 is the maximum;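 on AC50: LDH activity released into spent culture medium as a marker of cell death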)
Summary of the method: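 LDH release into culture medium read after 48 h chemical treatment of HepaRG cells. Duplicate wells, eight-point half-log series topping at 100 uM, 0.5% DMSO vehicle and baseline.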

[16] = target: Cellular tumor antigen p53 (Homo sapiens) (UniProt P04637); assay: TOX21_p53_BLA_p2_ratio: Tox21 HCT-116 p53 Agonism Beta-lactamase Assay, Ratio, Phase 2 (AID 2283592; active means hit-call score of the fitted dose curve at least 0.9, where 1 is the maximum)
Sequence of Cellular tumor antigen p53 (Homo sapiens) (P04637 whole entry, looked up): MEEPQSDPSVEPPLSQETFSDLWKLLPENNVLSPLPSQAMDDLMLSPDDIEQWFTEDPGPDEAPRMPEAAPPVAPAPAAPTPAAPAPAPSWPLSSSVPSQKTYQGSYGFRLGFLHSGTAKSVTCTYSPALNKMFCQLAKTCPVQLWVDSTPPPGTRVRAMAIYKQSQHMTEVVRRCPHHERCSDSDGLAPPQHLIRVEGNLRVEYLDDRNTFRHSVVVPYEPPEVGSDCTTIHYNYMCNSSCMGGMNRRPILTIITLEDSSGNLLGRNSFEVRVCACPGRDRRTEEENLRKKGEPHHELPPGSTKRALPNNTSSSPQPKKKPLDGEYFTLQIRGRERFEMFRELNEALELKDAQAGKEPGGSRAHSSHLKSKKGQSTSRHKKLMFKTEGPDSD
Summary of the method: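 Gain-of-signal p53 agonism was scored from the beta-lactamase FRET ratio (460/530 nm, 405 nm excitation) in HCT116 cells treated 16 h at 37C, 5% CO2, with DMSO serving as negative control and baseline.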

[17] = TOX21_p53_BLA_p2_viability: Viability Assessment in the Tox21 HCT-116 p53 Agonism Beta-lactamase Assay, Phase 2 (AID 2283591; active means hit-call score of the fitted dose curve at least 0.9, where 1 is the maximum;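 further: compound exposure lasted 16 h at 37 °C; actives lower the ATP signal meaning cytotoxicity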)
Summary of the method: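 Cytotoxicity readout: CellTiter-Glo ATP luminescence, 30 min at room temperature, after the beta-lactamase read. Cells were HCT116 exposed 16 h at 37C to compounds pin-transferred at 217-fold dilution from DMSO stocks.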

[18] = TOX21_p53_BLA_p3_viability: Viability Assessment in the Tox21 HCT-116 p53 Agonism Beta-lactamase Assay, Phase 3 (AID 2283593; active means hit-call score of the fitted dose curve at least 0.9, where 1 is the maximum;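 further: cells exposed to compound for 16 h before reading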)
Summary of the method: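 Cellular ATP was quantified by CellTiter-Glo luminescence, read after 30 min at room temperature. Beforehand, HCT116 cells (4000/well) received compound 5 h post-seeding, 217-fold diluted from DMSO, then incubated 16 h at 37C.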

[19] = ATG_XTT_Cytotoxicity: Cytotoxicity Assessment in the Attagene TRANS-FACTORIAL HepG2 Assay (AID 2283584; active means hit-call score of the fitted dose curve at least 0.9, where 1 is the maximum)
Summary of the method: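 Viability endpoint from XTT after 24 h chemical exposure of reporter-transfected human HepG2 liver cells; signal loss fitted relative to DMSO negative control.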

Measured: AC50

Sequence of Signal transducer and activator of transcription 3 (Homo sapiens) (P40763 whole entry, looked up): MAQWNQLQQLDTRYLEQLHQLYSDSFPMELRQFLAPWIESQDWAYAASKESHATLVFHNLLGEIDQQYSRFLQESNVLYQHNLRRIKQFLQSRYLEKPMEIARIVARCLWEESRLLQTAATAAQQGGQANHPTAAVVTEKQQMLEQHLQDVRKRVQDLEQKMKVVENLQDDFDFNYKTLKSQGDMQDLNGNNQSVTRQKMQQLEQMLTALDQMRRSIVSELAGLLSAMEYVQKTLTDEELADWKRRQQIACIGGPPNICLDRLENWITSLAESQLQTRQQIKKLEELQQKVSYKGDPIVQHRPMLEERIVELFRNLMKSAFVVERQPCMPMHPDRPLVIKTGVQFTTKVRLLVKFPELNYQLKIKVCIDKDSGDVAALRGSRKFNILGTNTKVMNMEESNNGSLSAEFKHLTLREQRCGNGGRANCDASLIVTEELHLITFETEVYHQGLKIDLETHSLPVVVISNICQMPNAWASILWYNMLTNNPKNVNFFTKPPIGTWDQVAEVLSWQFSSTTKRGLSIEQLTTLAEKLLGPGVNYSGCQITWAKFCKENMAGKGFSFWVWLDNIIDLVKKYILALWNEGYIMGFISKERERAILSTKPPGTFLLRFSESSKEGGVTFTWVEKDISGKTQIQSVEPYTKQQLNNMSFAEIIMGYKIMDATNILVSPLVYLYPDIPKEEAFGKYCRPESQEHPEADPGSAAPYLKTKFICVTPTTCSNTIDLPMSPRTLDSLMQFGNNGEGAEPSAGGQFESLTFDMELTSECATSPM
Sequence of Nuclear factor erythroid 2-related factor 2 (Homo sapiens) (Q16236 whole entry, looked up): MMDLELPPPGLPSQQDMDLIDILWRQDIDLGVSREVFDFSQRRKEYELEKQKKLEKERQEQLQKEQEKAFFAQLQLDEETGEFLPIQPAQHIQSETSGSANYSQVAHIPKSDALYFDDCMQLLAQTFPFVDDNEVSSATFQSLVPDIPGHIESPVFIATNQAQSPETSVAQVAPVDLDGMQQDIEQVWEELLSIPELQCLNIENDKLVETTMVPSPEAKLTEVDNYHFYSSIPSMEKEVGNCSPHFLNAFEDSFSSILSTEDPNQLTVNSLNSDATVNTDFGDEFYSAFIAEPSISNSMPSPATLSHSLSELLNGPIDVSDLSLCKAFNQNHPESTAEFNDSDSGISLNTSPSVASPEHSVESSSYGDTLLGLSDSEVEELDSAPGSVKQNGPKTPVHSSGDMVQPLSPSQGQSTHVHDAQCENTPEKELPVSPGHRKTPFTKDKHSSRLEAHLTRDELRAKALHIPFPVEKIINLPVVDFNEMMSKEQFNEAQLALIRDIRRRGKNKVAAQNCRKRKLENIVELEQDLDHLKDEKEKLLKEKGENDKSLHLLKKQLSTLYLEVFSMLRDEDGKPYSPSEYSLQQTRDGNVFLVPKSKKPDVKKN

CCOC(=O)C(Cl)Cc1cc(-n2nc(C)n(C(F)F)c2=O)c(F)cc1Cl (configuration not stated)
active: [12] 38.2 µM
inactive: [1] | [2] | [3] | [4] | [5] | [6] | [7] | [8] | TIMP1, TIMP1 (gene 7076) | [9] | [10] | [11] | [13] | [14] | [15] | [16]

O=C(O)COc1nc(Cl)c(Cl)cc1Cl
inactive: [1] | [2] | [3] | [4] | [5] | [6] | [7] | [8] | TIMP1, TIMP1 (gene 7076) | [9] | [10] | [11] | [12] | [13] | [14] | [15] | [17] | [16] | [18]

CCCCNC(=O)n1c(NC(=O)OC)nc2ccccc21
active: [16] 11 µM and 9.55 µM
inactive: [1] | [2] | [3] | [4] | [5] | [6] | [7] | [8] | TIMP1, TIMP1 (gene 7076) | [9] | [10] | [11] | [13] | [14] | [15] | [17]

C#CCOS(=O)OC1CCCCC1Oc1ccc(C(C)(C)C)cc1 (configuration not stated)
inactive: [2] | [10] | [14] | [19] | [17] | [18]
active: [1] 22.9 µM | [3] 30.5 µM | [4] 36.3 µM | [5] 29.2 µM | [6] 27.3 µM | [7] 22.2 µM | [8] 50 µM | TIMP1, TIMP1 (gene 7076) 26.5 µM | [11] 58.4 µM | [12] 27.5 µM | [13] 26.4 µM | [15] 29.3 µM | [16] 2.65 µM and 1.54 µM
